ChEMBL document CHEMBL3988442, “University of Dundee, Small-Polar-MMV Screening Library” (2021)
The whole screen tested about 48,000 compounds, of which about 13,000 (27%) showed an effect of 50% or more. The list shows a part of the results.

tested on: Wolbachia pipientis; test: Anti-Wolbachia Cell-Based Screen; type: functional; design: scale not given: in the data most compounds retested in dose-response had high values; settings: 5 µM

SMILES	Percent Effect
Cc1cc(C)n(CC2CCCN2C(=O)c2cnccn2)n1 (stereo not drawn)	101.9%
Cc1cc2c(c(-c3c[nH]c(C)n3)c1)OC(CN)C2 (stereo not drawn)	10.27%
CCS(=O)(=O)NCC1OCCc2cn(CC3CCOCC3)nc21 (stereo not drawn)	-7.17%
O=C(CN1CCCCC1)NCc1cccnc1-n1cnc2ccccc21	-3.687%
Cn1ccc(CN2CCC3(CC2)CC(Nc2ccccn2)CO3)n1.O=C(O)C(F)(F)F (stereo not drawn)	-6.155%
Cc1nc(C)n(C2CCCN(C(=O)c3csnn3)C2)n1 (stereo not drawn)	-2.311%
CC(C)(C)CC(=O)N1CCc2sccc2C1	-0.9665%
Cc1nn(C)cc1Cn1cc(Cl)c(N)n1	-32.62%
CO[C@@H]1CCN(c2nnc(C)s2)C[C@@H]1Cc1cccc(C)c1.O=C(O)C(F)(F)F	98.33%
Cn1cc(C2(C)CN(Cc3ccc(Cl)c(F)c3)CCO2)cn1 (stereo not drawn)	-1.471%
Cn1cnc2c1C(COCc1ccccc1)N(Cc1ccncc1)CC2.O=C(O)C(F)(F)F.O=C(O)C(F)(F)F.O=C(O)C(F)(F)F (stereo not drawn)	-5.71%
CC(C)c1nc(C2CCCN(C(=O)CCn3ccnc3)C2)no1 (stereo not drawn)	-0.5429%
CCN(CC)C(=O)c1ccc(-n2ncc(C#N)c2N)cc1	113.8%
Cc1cc(N2CCC(N(C)C(=O)c3ccccc3)CC2)nc(C)n1	-0.5132%
CC(Cn1cccn1)NC(=O)NCCCN1CCCCCC1=O (stereo not drawn)	-6.235%
OCC1(O)CCN(Cc2ccc(C3CCCCO3)o2)CC1 (stereo not drawn)	2.159%
COCC(NC(=O)c1cc(NC(C)=O)ccc1Cl)c1ccccn1 (stereo not drawn)	-0.4749%
Cn1c(CN2CCC(O)CC2)nnc1C1CCCN(c2ccncc2)C1 (stereo not drawn)	-3.015%
Nc1nccnc1CC1CCCN(Cc2c[nH]c3ccccc23)C1 (stereo not drawn)	102%
O=C(Nc1ccc(-n2cncn2)c(F)c1)C1CCN(C(=O)C2CC2)CC1	-16.72%
CN(C)C(=O)COC[C@H]1CC[C@@H]2[C@@H](CCN2Cc2ccco2)O1.O=C(O)C(F)(F)F	91.23%
Cc1cccc(CN2CCC(NS(C)(=O)=O)CC2)n1	-9.608%
Cn1cc(C(=O)N2CCC(Cc3nccs3)CC2)cn1	0.6928%
CCc1nc2n(n1)CC(NCc1cn(C)nc1-c1cccnc1)CC2 (stereo not drawn)	-2.892%

SMILES	Percent Effect
Cc1cncc(C2CCCN(CC3CCC3)C2)n1 (stereo not drawn)	105.7%
COc1ccc(N(C)C(=O)C2CN(C)CCO2)cc1Cl (stereo not drawn)	4.765%
N#Cc1cnc2ccccc2c1N1CCC(C(=O)O)CC1	149.3%
O=C(O)CCn1ccc2c(nnc3c(-c4ccc(F)cc4)cnn32)c1=O	102.5%
O=C(Nc1ccccc1)N1C(CO)[C@]2(O)CC[C@H]1CC2 (stereo partly drawn)	93.37%
CNC(=O)Nc1cnc2cc(Cl)ccc2c1O	96.42%
Cc1ccc(CN2CCn3cc(CN(C)Cc4ccco4)nc3C2)o1.O=C(O)C(F)(F)F.O=C(O)C(F)(F)F	18.64%
O=C(CCC(=O)N1CCc2ccccc2C1)c1cccs1	11.35%
O=S(=O)(Nc1c(F)cccc1N1CCCC1)c1cncc(F)c1	-6.105%
Cc1cc(N2CCC(n3cc(CN4CCNCC4)nn3)CC2)ccn1	-4.274%
Cc1cc(=O)n(CCNS(=O)(=O)c2cccc(C(F)(F)F)c2)cn1	121.6%
Cn1nccc1C(=O)NCCN1CCC(O)(c2ccc(F)cc2)CC1	137.8%
Cc1cncc(C2CCCN(Cc3ccncc3)C2)n1 (stereo not drawn)	93.31%
Cc1noc(C)c1CN1CC2(CCN(C(=O)c3ccc[nH]3)C2)CC1=O (stereo not drawn)	-7.535%
O=C(Cc1cccs1)NC1CCN(c2cccc(F)c2)CC1	-15.75%
O=C(CN1CCOC(c2ccccc2C(F)(F)F)C1)NC1CC1 (stereo not drawn)	8.433%
CCOCc1ncn2c1CN(S(=O)(=O)c1ccc(C)cc1)CC2	1.086%
COc1ncccc1CNC(=O)NC1CCOc2ccccc21 (stereo not drawn)	3.95%
O=C(c1ccc(NC2CC2)nc1)N1CCCC(n2cccn2)C1 (stereo not drawn)	-7.453%
CC(C)NC(=O)Nc1ccc(CNCc2ccc(OC(F)F)cc2)cc1	126.1%
O=C([C@H]1C[C@H]2OCC[C@H]2N(C(=O)C2CCOCC2)C1)N1CCCCO1	-4.541%
O=C(CSc1ccncc1)N1C[C@H]2CC[C@@H]1CN(Cc1cccnc1)C2	5.846%
O[C@H]1[C@H](n2cc(-c3cccnc3)nn2)c2ccccc2C12CCNCC2	12.4%
CN(C)C1CC2(CCN(C(=O)NC3CC3)CC2)c2ccccc21.O=C(O)C(F)(F)F (stereo not drawn)	-41.61%
